Measurements reported in PubChem BioAssay (NCATS).
Results filed as inconclusive are left out. The source made the active and inactive calls. The call rests on the fitted dose curve; in most records, active means well fitted curve in the direction sought with a large enough effect; inconclusive means small, poorly fitted or top-dose-only effect, or another doubt; inactive means no such curve, though single readings can be large; an effect the other way counts as inactive or inconclusive.

Assays:
[1] = molecular target: Protein phosphatase 1D (Homo sapiens) (UniProt O15297); experiment: RapidFire Mass Spectrometry qHTS Assay for Modulators of WT P53-Induced Phosphatase 1 (WIP1) (AID 1347424);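 further: amount of dephosphorylated VEPPL-S-QETFS peptide product formed by WIP1; series mostly up to about 63 µM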
Sequence of Protein phosphatase 1D (Homo sapiens) (O15297 whole entry, looked up): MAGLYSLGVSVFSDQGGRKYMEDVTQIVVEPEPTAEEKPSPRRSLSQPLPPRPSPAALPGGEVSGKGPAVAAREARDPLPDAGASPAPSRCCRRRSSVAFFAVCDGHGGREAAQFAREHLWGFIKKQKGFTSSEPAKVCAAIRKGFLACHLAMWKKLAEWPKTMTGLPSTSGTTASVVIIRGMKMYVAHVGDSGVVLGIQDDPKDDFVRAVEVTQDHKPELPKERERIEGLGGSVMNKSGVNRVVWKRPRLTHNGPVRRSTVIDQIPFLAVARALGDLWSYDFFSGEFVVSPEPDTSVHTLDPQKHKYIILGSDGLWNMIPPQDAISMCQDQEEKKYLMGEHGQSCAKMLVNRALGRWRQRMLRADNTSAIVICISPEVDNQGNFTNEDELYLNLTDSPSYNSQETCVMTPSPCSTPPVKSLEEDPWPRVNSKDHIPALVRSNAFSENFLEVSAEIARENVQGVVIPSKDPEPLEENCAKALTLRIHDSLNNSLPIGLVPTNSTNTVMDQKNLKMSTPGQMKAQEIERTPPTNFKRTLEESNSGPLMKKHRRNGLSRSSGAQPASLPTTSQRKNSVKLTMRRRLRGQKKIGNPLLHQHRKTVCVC
Outline: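 RapidFire mass spectrometry measured dephosphorylated peptide after 5 min room-temperature reaction of 2 uM VEPPL-pS-QETFS with 10 nM WIP1 (50 mM Tris-HCl pH 7.5, 30 mM MgCl2, 0.1 mM EGTA, BSA), following 1 hr compound preincubation; 1 uM isotope-labelled product standard.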

[2] = molecular target: Protein phosphatase 1D (Homo sapiens) (UniProt O15297); experiment: Rhodamine-PBP qHTS Assay for Modulators of WT P53-Induced Phosphatase 1 (WIP1) (AID 1347425)
Outline: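 The read-out is the change in Rhodamine-PBP fluorescence (f1 - f0, ex 525/em 598 nm) as Pi is released, read each minute for 11 min. Final reaction: 5 nM WIP1, 10 uM phosphopeptide VEPPL-pS-QETFS, 10 uM Rh-PBP, 50 mM Tris-HCl pH 7.5, 30 mM MgCl2. Compound was preincubated with enzyme for 1 hour at room temperature.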

[3] = Primary qHTS for inhibitors of La Crosse Virus (LACV) - induced cell death in SH-SY5Y cells (AID 1508616);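 further: top concentration of the series differs between compounds; higher means more rescue of cells from virus-induced death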
Outline: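 Cytopathicity rescue screen: compounds pinned onto SH-SY5Y cells, which are then infected with LACV (MOI 0.01) and held 6 days at 37C. Percent activity is scaled between infected DMSO control and uninfected DMSO control.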

[4] = molecular target: Calcium and integrin-binding protein 1 (Homo sapiens) (UniProt Q99828); experiment: Primary qHTS for Identification of Calcium Integrin Binding Protein 1 (CIB1) Competitor (AID 1508620);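 further: GST tagged CIB1 binding a fluorescein labelled alphaIIb integrin peptide tracer; top concentration of the series differs between compounds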
Sequence of Calcium and integrin-binding protein 1 (Homo sapiens) (Q99828 whole entry, looked up): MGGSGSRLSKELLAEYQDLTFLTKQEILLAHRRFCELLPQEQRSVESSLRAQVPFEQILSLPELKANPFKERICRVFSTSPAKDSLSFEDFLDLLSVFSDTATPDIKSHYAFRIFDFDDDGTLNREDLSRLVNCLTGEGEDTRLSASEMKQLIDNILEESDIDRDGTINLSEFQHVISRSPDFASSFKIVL
Outline: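 CIB1-GST (1 uM final) and compound incubated 15 min at room temperature before adding FITC-alphaIIb peptide tracer (100 nM final). Competition for binding read by fluorescence polarization (ex 480, em 540) after another 15 min at room temperature.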

Measured: Potency

CCN(CC)CCNc1ccc(CO)c2sc3ccccc3c(=O)c12
inactive: [1] | [2] | [3] | [4]

C[N+]1(C)CCC(=C(c2ccccc2)c2ccccc2)CC1
inactive: [1] | [2] | [3] | [4]

Cc1ccc(S(=O)(=O)NC(=O)NC2CCCC2)cc1
inactive: [1] | [2] | [3] | [4]

C=CCN1CCc2nc(N)sc2CC1
inactive: [1] | [2] | [3] | [4]

CC(=O)N[C@@H](CCC(=O)O)C(=O)O
inactive: [1] | [2] | [3] | [4]

CC(C)CCCC(C)N (stereo not drawn)
inactive: [1] | [2] | [3] | [4]

Oc1ccccc1C=NCc1ccccc1
inactive: [1] | [2] | [3] | [4]

COc1ccc(/C=N/NC(=O)c2ccncc2)cc1OC
inactive: [1] | [2] | [3] | [4]

COc1cc(C)nc(-n2nc(C)cc2OC)n1
inactive: [1] | [2] | [3] | [4]

CC(C)[C@@H]1CC[C@@H](C)CC1=O
inactive: [1] | [2] | [3] | [4]

CN1CCC(OC(c2ccccc2)c2ccccc2)CC1
inactive: [1] | [2] | [3] | [4]

NC1CCN(c2nc3c(cc2F)c(=O)c(C(=O)O)cn3-c2ccc(F)cc2F)C1 (stereo not drawn)
inactive: [1] | [2] | [3] | [4]

NC(=O)C1(N2CCCCC2)CCN(CCCC(=O)c2ccc(F)cc2)CC1
inactive: [1] | [2] | [3] | [4]

CCO[C@@H]1O[C@H](C(COCc2ccccc2)OCc2ccccc2)[C@H](OCc2ccccc2)[C@H]1O (stereo partly drawn)
inactive: [1] | [2] | [3] | [4]

CCCCOC(=O)CC(CC(=O)OCCCC)(OC(C)=O)C(=O)OCCCC
inactive: [1] | [2] | [3] | [4]

CCOC(=O)c1ccc(N)cc1
inactive: [1] | [2] | [3] | [4]

N#CCC(=O)NN
inactive: [1] | [2] | [3] | [4]

COc1cc(C(=S)N2CCOCC2)ccc1O
inactive: [1] | [2] | [3] | [4]

Cc1cccc(C)c1NC(=O)CN1CCCC1
inactive: [1] | [2] | [3] | [4]

FC(F)(F)C(F)(F)C(F)(F)C(F)(F)C(F)(F)C(F)(F)C(F)(F)C(F)(F)Br
inactive: [1] | [2] | [3] | [4]

CCC1NC(=O)c2cc(S(N)(=O)=O)c(Cl)cc2N1 (stereo not drawn)
inactive: [1] | [2] | [3] | [4]

CCCc1ncc(C[n+]2ccccc2C)c(N)n1
inactive: [1] | [2] | [3] | [4]

NCCNc1cccc2ccccc12
inactive: [1] | [2] | [3] | [4]

CCCCCCCCOc1ccc(C(=O)c2ccccc2)c(O)c1
inactive: [1] | [2] | [3] | [4]

CC1=C(C(=O)O)N2C(=O)[C@@H](NC(=O)[C@H](N)c3ccccc3)[C@H]2SC1
inactive: [1] | [2] | [3] | [4]

CC(=C(CCOC(=O)C(C)C)SSC(CCOC(=O)C(C)C)=C(C)N(C=O)Cc1cnc(C)nc1N)N(C=O)Cc1cnc(C)nc1N
inactive: [1] | [2] | [3] | [4]

C[N+]12CCC(CC1)C(OC(=O)C(O)(c1ccccc1)c1ccccc1)C2 (stereo not drawn)
inactive: [1] | [2] | [3] | [4]

C/C=C/C=N/NC(=O)c1ccncc1
inactive: [1] | [2] | [3] | [4]

Cl/C(=C\n1cncn1)c1ccc(Cl)cc1Cl
inactive: [1] | [2] | [3] | [4]

CCN1CCN(C(=O)N[C@@H](C(=O)N[C@@H]2C(=O)N3C(C(=O)O)=C(CSc4nnnn4C)CS[C@H]23)c2ccc(O)cc2)C(=O)C1=O
inactive: [1] | [2] | [3] | [4]

CCN(CC)CCOC(=O)C(Cc1cccc2ccccc12)CC1CCCO1 (stereo not drawn)
inactive: [1] | [2] | [3] | [4]

CC(C)[N+](C)(C)CC(O)COc1cccc2ccccc12 (stereo not drawn)
inactive: [1] | [2] | [3] | [4]

O=C1c2cccc3c2[C@H](CCC3)CN1[C@@H]1CN2CCC1CC2
inactive: [1] | [2] | [3] | [4]

CN1CCN(c2cc3c(cc2F)c(=O)c(C(=O)O)cn3-c2ccc(F)cc2)CC1
inactive: [1] | [2] | [3] | [4]

OC[C@H]1O[C@@H](Oc2ccc(O)cc2)[C@H](O)[C@@H](O)[C@@H]1O
inactive: [1] | [2] | [3] | [4]

O=S(=O)(O)c1ccc(O)cc1
inactive: [1] | [2] | [3] | [4]

COc1cc(O)c(C(=O)c2ccccc2)cc1S(=O)(=O)O
inactive: [1] | [2] | [3] | [4]
